Pf Dd2 inh – blocks in vitro growth of P. falciparum Dd2; P. falciparum Dd2 growth, SYBR Green, 72 h; Potency, µM (doses to about 28.9 µM), for inactives: at the highest dose activity, negative = inhibition, hits mostly inhibitors; actives 4.3% (n = 120,000); AID 1347417; active means well fitted inhibition curve with a large enough effect;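 further: plate controls were DMSO vehicle for no effect and reference drug for full effect; nearly all actives have a fitted effect of over 65% in size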
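Infected erythrocytes (Dd2, 0.3% parasitemia, 2.5% hematocrit final) are added to compound in RPMI-1640/Albumax II medium, grown 72 h at 37C in low oxygen, then lysed with saponin/Triton-X containing SYBR Green and read by fluorescence.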
* = called active by the depositor; i = inactive; [ ] = remark or other dose. The sample as a whole holds a higher share of hits than the screen did. Potency means the concentration at half of the fitted maximal effect.

SMILES	Pf Dd2 inh
O=C(NCCCc1ccccc1)C1CN(Cc2ccccc2)C(=O)N1 (stereo not drawn)	7%[44.1 µM]
COc1cccc(C(=O)NC2CCN(c3cc(-c4ccccc4)[nH]n3)C2)c1 (stereo not drawn)	i
O=C(c1cnc2c(c1)N([S+](=O)([O-])c1cccnc1)CCC2)N1CCCC[C@@H]1c1ccccc1	2%
Cc1ccc(C#N)c(=O)n1CC(=O)Nc1ccccc1C(F)(F)F	9%
CCC[C@H]1CN(S(=O)(=O)c2ccc(CC)s2)C[C@@H]1N	-21%
CCOC(=O)c1ccc(N2C(=O)c3[nH]nc(-c4ccc(C)cc4)c3C2c2cccc(F)c2)cc1 (stereo not drawn)	5µM*
Cc1cn2nc(C(=O)Nc3ccccc3C)cc2c(N(C)Cc2ccccc2)n1	-13%
CC(=O)N1CCCN(c2ncc(S(C)(=O)=O)c(C3CCCNC3)n2)CC1 (stereo not drawn)	5%
CN1CCCC1c1nc(C2CN(C(=O)c3cccn3C)C2)no1 (stereo not drawn)	-8%
O=C(O)C[C@@H]1CCN(C(=O)C2CCCC2)C[C@@H]1CCN1CCC(n2c(=O)[nH]c3ccccc32)CC1	-16%
CCC(=O)N1CCc2cc(Br)cc(S(=O)(=O)N3CCN(c4ccccc4)CC3)c21	-3%
COc1ccc(C(=O)N[C@@H]2CCC[C@@H]2C(=O)NCCCn2cccn2)cc1	11%
CCOc1ccc(C2c3c(oc4ccc(C)cc4c3=O)C(=O)N2CCCN(C)C)cc1OC (stereo not drawn)	-18%
CCOc1ccc(Nc2nc(C)c(NC(=O)c3cccc(OC)c3)c(Nc3ccc(OCC)cc3)n2)cc1	-11%
O=C(NCCc1ccncc1)C1c2ccccc2C(=O)N(c2ccccc2)C12CCCCC2 (stereo not drawn)	i
CC(=O)NCCCC(=O)N1CCOC2(CCN(C(=O)c3c(C)noc3C)CC2)C1	18%
COc1ccccc1NC(=O)c1c(NCc2sccc2C)sc2c1CCCCC2	11µM*
Cc1ccc(C(=O)N2CCC3(CC2)CC(CO)N(C(=O)c2ccccc2)C3)cn1 (stereo not drawn)	-14%
O=C(NCc1ccc2c(c1)OCO2)c1ccc2c(c1)CC(=O)N2Cc1ccc(F)cc1	i
CCc1nc2c(c(-c3ccc(OC)cc3)n1)CCN(Cc1cccnc1)CC2	-8%
O=C(C1CCCC1)N1CCC(CCOc2ccc(F)cc2)C1 (stereo not drawn)	i
COc1ccc(CCC(=O)N2CCCCCNC(=O)[C@@H]3CCC[C@@H]32)cc1	-15%
CCCCSc1ncc(CN2CC[C@@]3(O)CCN(C(C)=O)C[C@H]3C2)cn1	-6%
CC(C)CN1C(=O)c2cccn2CC1C(=O)NC1CCCCCC1 (stereo not drawn)	-50%
COc1cccc([C@@H]2CCN(Cc3[nH]c4ccccc4c3C)C[C@H]2O)c1	0.89µM*
SMILES	Pf Dd2 inh
CCOc1ccc(NC(=O)COc2cccc(-c3nnc4n3CCCC4)c2)cc1	2.8µM*
O=C(Nc1ccc(-c2nnc3n2CCCC3)cc1)Nc1cccc(Cl)c1	-8%
CCc1ccc(C(=O)N2CC(c3nnc(-c4ccncc4)o3)C3(CCOCC3)C2)cc1 (stereo not drawn)	-2%
O=C(NCc1ccc2c(c1)OCO2)c1ccc2c(c1)N(Cc1ccc(F)cc1)C(=O)c1ccccc1S2=O (stereo not drawn)	i
COCCN1C(=O)CS(=O)(=O)C12CCN(C(=O)CCc1cccc(OC)c1)CC2	i
c1ccc(CCc2noc(CN3CCCCC3CCn3cccn3)n2)cc1 (stereo not drawn)	i
OCCC1CN(CCOc2ccc(F)cc2)CCN1CC1CCCCC1 (stereo not drawn)	8.9µM*
COc1ccc(Cl)cc1NC(=O)CCC1CCCN(C(=O)c2ccoc2C)C1 (stereo not drawn)	4µM*
O=C(CCc1ccccc1)NCCC1CCN(C(=O)Nc2ccccc2F)CC1	1%
COC(=O)c1ccc2c(c1)nc1n2[C@@H](CNC2CCC2)COC1	4%[44.1 µM]
CCNC(=O)N1CCC(OC2CCN(S(C)(=O)=O)CC2)CC1	10%
N#Cc1ccc(CN2CCC3(CC2)COCCN3C(=O)OCc2ccccc2)cc1	i
Cc1ccc(-n2ncc(C(=O)NCc3ccccn3)c2C2CCN(C(=O)OC(C)(C)C)CC2)cc1C	-3%
COc1ccc(-c2noc(-c3cccn3CC(=O)Nc3cc(Cl)c(OC)cc3OC)n2)cc1F	27%
O=S(=O)(NCC1(COc2ccc(C(F)(F)F)cn2)C[C@@H](O)[C@@H](O)C1)c1ccc(F)cc1 (stereo partly drawn)	i
FC(F)(F)c1ccc(N2C3CCC2CN(Cc2cccs2)C3)cc1	-18%
Cc1ccccc1CN1Cc2nc(-c3cnn(Cc4ccccc4)c3)ccc2OCC1=O	-40%[44.1 µM]
O=C(NCC1CC1)c1cccc(OC2CN(Cc3ccc(F)cc3Cl)C2)c1	11µM*
COc1ccccc1NC(=O)CSC1=Nc2ccccc2C2=NC(CC(=O)NCc3ccccc3)C(=O)N12 (stereo not drawn)	97%
COc1ccc2[nH]c(C(=O)N3C[C@@H](C(N)=O)[C@H](c4n[nH]c(C)n4)C3)cc2c1	9%
CCc1ccc(-n2c(N3CCN(c4ccc(F)cc4)CC3)nc3ccccc3c2=O)cc1	5.6µM*
O=C(NCCCN1CCCc2ccccc21)c1ccc(N2CC3CC(C2)[C@H]2CCCC(=O)N2C3)nc1 (stereo partly drawn)	11µM*
CCOc1ccc(-c2nonc2NC(=O)c2ccc(C)cc2)cc1OCC	2µM*
CN(C)CCNC(=O)c1nc2nc(-c3ccccc3)c(-c3ccccc3O)cc2n1C	5.6µM*
Cc1ccc(/C=C(\C#N)C(=O)Nc2cccc(Cl)c2)o1	-9%
SMILES	Pf Dd2 inh
COc1ccccc1C(=O)NC1CCN(c2cc(-c3ccc(Cl)cc3)[nH]n2)CC1	i
CCCCCCSc1nnc2c(n1)OC(C)Nc1ccc(Br)cc1-2 (stereo not drawn)	4%
O=C(Cn1nc2c(cc1=O)CCCCC2)Nc1ccc(F)c(Cl)c1	-11%
COc1ccc(-c2cn3c(n2)sc2cc(C(=O)Nc4ccc(C)cc4C)ccc23)cc1	-8%
O=C1Nc2ccc(-c3ccccc3F)cc2C(=O)N2C[C@@H](NS(=O)(=O)c3ccc(F)cc3)C[C@@H]12	i
Cc1cccc(C(C(=O)NCc2nn(C)c3ccc(C)cc23)N(C)C)c1 (stereo not drawn)	i
Cc1cccc(NC(=O)C2CCCN(S(=O)(=O)c3cccc4nonc34)C2)c1 (stereo not drawn)	42%
CCCS(=O)(=O)N1CCC(Oc2ccc(-c3noc(C(C)C)n3)cc2)C1 (stereo not drawn)	16%[5.79 µM]
Cc1cccc(C)c1-c1nnc2ccc(C(=O)NC3CC3)cn12	23%
CCOCC(=O)N[C@H]1CN(Cc2nc(C)c(C)n2C)C[C@@H]1C(C)C	-27%
COc1cc(Cl)cc(CN2CCN(c3ncccc3C#N)CC2)c1OC	i
COc1ccc(-c2noc(-c3cccn3CC(=O)Nc3ccc(N(C)C)cc3)n2)cc1F	0%
O=C(O)C[C@@H]1CCN(Cc2ccccc2)C[C@@H]1CCN1C[C@@H]2C[C@H](C1)c1cccc(=O)n1C2	-10%
Cc1cccc(C2CC(=O)Nc3cc4c(cc32)OCO4)c1 (stereo not drawn)	-2%
CCCOc1ccc(OCCN2CCN(C)C3(CCNC(=O)CC3)C2)cc1 (stereo not drawn)	i
COC[C@H]1C[C@@H](N(C)C)[C@H](O)[C@@H]1O	4%[76.6 µM]
O=C(CN1CCOCC1)N1CCC(c2nc(CCOCC3CCCC3)no2)C1 (stereo not drawn)	i
CCc1ccc(NC(=O)C2CCCN(S(=O)(=O)c3cccc4nsnc34)C2)cc1 (stereo not drawn)	-11%
COCCNC(=O)c1cc(C2CC2)nc2c1c(C1CCCN1)nn2-c1ccccc1 (stereo not drawn)	11µM*

Screens: PubChem, National Center for Advancing Translational Sciences (NCATS)
